Assay outcomes deposited in PubChem BioAssay by National Center for Advancing Translational Sciences (NCATS).
Vaccinia Venus = qHTS for Stage-Specific Inhibitors of Vaccinia Orthopoxvirus: Venus Reporter Primary qHTS; Potency, µM (highest dose often 36.5 µM), without a hit: top-dose activity change, negative = inhibition, actives largely listed as inhibitors; AID 720580, 2013; actives 0.46% (n = 330,000); Vaccinia virus Venus reporter expression, fluorescence; calls by dose curve; tested in A549 cells; further: potency means the concentration at half of the fitted maximal effect; nearly all actives have a fitted effect of over 30% in size
HCV inhibitor = qHTS Assay for Inhibitors of Hepatitis C Virus (HCV); Huh7.5.1 HCVcc-Cre infection, luciferase reporter, 44 h; Potency, µM (series often up to 41.8 µM), for the others: top-dose activity change, negative = inhibition, most hits filed as inhibitors; actives 3.4% (n = 340,000); AID 651820, 2012; active means well fitted inhibition curve with a large enough effect; inconclusive means small, poorly fitted or top-dose-only effect, or another doubt; inactive means no such curve, though single readings can be large or run the other way; further: potency means the concentration at half of the fitted maximal effect
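Infectious HCVcc-Cre (~0.5 moi) was added to cells just after compound, with cells seeded 4 h earlier at 1,000 per well. Luciferase activity after 44 h culture reported infection; substrate was incubated 15 min at room temperature before reading.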
Marburg entry inh = qHTS for inhibitors of binding or entry into cells for Marburg Virus | Marburg virus pseudotyped entry inhibition, cell reporter | Potency, µM (top dose mostly 37.8 µM), inactives show at the top dose activity change, negative = inhibition, hits mostly inhibitors | actives 1.8% (n = 300,000); calls by dose curve; tested in HEK293 cells; further: potency means the concentration at half of the fitted maximal effect
VACV mCherry inh = qHTS for Stage-Specific Inhibitors of Vaccinia Orthopoxvirus: mCherry Reporter Primary qHTS. Potency, µM (highest dose often 36.5 µM), for inactives: at the highest dose activity change, negative = inhibition, most hits filed as inhibitors. actives 0.63% (n = 310,000). Vaccinia virus mCherry reporter infection, fluorescence; calls by dose curve; tested in A549 cells; further: potency means the concentration at half of the fitted maximal effect; nearly all actives have a fitted effect of over 35% in size
Lassa entry inh = qHTS for Inhibitors of binding or entry into cells for Lassa Virus. actives 1.2% (n = 300,000). Lassa virus pseudotype entry inhibition, cell reporter. Potency, µM (series often up to 37.9 µM), without a hit: at the highest dose activity change, negative = inhibition, most hits filed as inhibitors; calls by dose curve; tested in HEK293 cells; further: potency means the concentration at half of the fitted maximal effect; nearly all actives have a fitted effect of over 50% in size
HCMV inh = qHTS Assay for inhibitors of the human cytomegalovirus (HCMV); HFF cells, HCMV-luciferase reporter, 72 h; hits give low values; activity change, negative = inhibition, % at 57.5 µM; actives 4.5% (n = 410,000); in the data active means activity change below about -60%; inconclusive means no clear call, values can overlap the other calls; inactive means above about -39%
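HFF cells seeded 16 h at 37C, treated with compounds, infected with luciferase-reporter HCMV at MOI 1 PFU/cell; luciferase read at 72 h post infection, normalized to buffer-only and Salinomycin controls.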
Numbers without * were called inactive; ! = not active in a repeat; [ ] = another dose, or the depositor's remark. The list is not random: actives were taken first. Their share in the collection is about 7.8%. On the % scale 0 is the no-effect control and ±100 the full control effect.

How did COC[C@H]1OC(=O)c2coc3c2[C@@]1(C)C1=C(C3=O)C2CCC(=O)[C@@]2(C)C[C@H]1OC(C)=O (stereo not given in full) do in these assays?
Vaccinia Venus: 17%; Marburg entry inh: 0.045µM*!; VACV mCherry inh: -11%; Lassa entry inh: inconclusive

How did CCc1cccc(NC(=O)c2ccc(CN3C(=O)C(C)=C(c4ccc(OC)cc4)S3(=O)=O)cc2)c1 do in these assays?
Vaccinia Venus: -13%; VACV mCherry inh: -7%; Lassa entry inh: inconclusive; HCMV inh: -16

How did CN(CCc1ccccc1)C(=O)c1ccc(NC(=O)Cc2ccc(NC(=O)C3CCN(C(=O)C4CCCCC4)CC3)cc2)cc1 do in these assays?
Vaccinia Venus: -23%; HCV inhibitor: -24%[8.37 µM]; VACV mCherry inh: inconclusive; HCMV inh: -60*

Results for Cc1ccccc1OCC(=O)N/N=C/c1cccc(Oc2ccc([N+](=O)[O-])cc2[N+](=O)[O-])c1 ?
Vaccinia Venus: inconclusive; HCV inhibitor: 11µM*; Marburg entry inh: inconclusive; VACV mCherry inh: inconclusive; Lassa entry inh: inconclusive; HCMV inh: inconclusive

What do the screens show for `Cc1cc(C(=O)Nc2ccccc2N2CCOCC2)no1`?
HCV inhibitor: 0%; HCMV inh: 0

How did CN(C)S(=O)(=O)c1cccc(-c2csc(N/N=C/c3ccco3)n2)c1 do in these assays?
Vaccinia Venus: -19%; HCV inhibitor: inconclusive; Marburg entry inh: -26%[46.1 µM]; VACV mCherry inh: inconclusive; Lassa entry inh: -6%; HCMV inh: -37

Results for CCOc1ccc(OCCCC(=O)Nc2cc(S(=O)(=O)N3CCOCC3)ccc2N2CCOCC2)cc1 ?
HCV inhibitor: inconclusive; HCMV inh: -90*

Results for COc1cccc(CN2CCN(Cc3ccccc3C(F)(F)F)CC2)c1 ?
Vaccinia Venus: -17%; HCV inhibitor: 29%; Marburg entry inh: inconclusive; VACV mCherry inh: inconclusive; Lassa entry inh: -8%[46.1 µM]; HCMV inh: 10

What do the screens show for `COC(=O)c1ccc(Nc2nnc(-c3ccc(C)c(S(=O)(=O)N4CCN(C)CC4)c3)c3ccccc23)cc1`?
Vaccinia Venus: -22%; Marburg entry inh: inconclusive; VACV mCherry inh: -27%; Lassa entry inh: inconclusive; HCMV inh: -30

What do the screens show for `Cc1ccccc1-c1noc(CSc2nnc(Cc3ccccc3)n2-c2ccc(F)cc2)n1`?
Vaccinia Venus: -18%; Marburg entry inh: inconclusive; VACV mCherry inh: inactive; Lassa entry inh: inconclusive; HCMV inh: 12

How did CCC(O)CNC(=O)c1cnn(-c2nccc(-c3cc(C)sc3C)n2)c1C1CC1 (stereo not given) do in these assays?
Vaccinia Venus: -12%; VACV mCherry inh: -25%

How did CCOc1ccc(N(CC(=O)Nc2ccccc2OC)S(=O)(=O)c2ccccc2)cc1 do in these assays?
HCV inhibitor: inconclusive; HCMV inh: -87*

How did COc1ccc(C2=NOC(Cn3nc(C(=O)NCc4ccc(C)cc4)cc3-c3ccccc3)C2)cc1 (stereo not given) do in these assays?
Vaccinia Venus: -19%; HCV inhibitor: 8.9µM*; VACV mCherry inh: -12%; HCMV inh: -35

Results for CC(=O)c1cccc(NC(=S)N2CCN(CCN3C(=O)c4cccc5cccc(c45)C3=O)CC2)c1 ?
Vaccinia Venus: 0%; HCV inhibitor: inconclusive; Marburg entry inh: inconclusive; VACV mCherry inh: -25%; Lassa entry inh: 4%[46.1 µM]; HCMV inh: -79*

Results for C[C@@H]1CC[C@H]2C(=O)O[C@H](COc3ccc(C(C)(C)C)cc3)CN2[C@@H]1c1ccc(Br)cc1 ?
Marburg entry inh: inconclusive; Lassa entry inh: -27%[14.3 µM]

Results for COc1ccc(-c2coc3cc(O)cc(O)c3c2=O)cc1 ?
Vaccinia Venus: -6%; HCV inhibitor: 0%[8.37 µM]; Marburg entry inh: inconclusive; VACV mCherry inh: -13%; Lassa entry inh: inconclusive; HCMV inh: 6
